Experimental findings from PubChem BioAssay (NCI) are described below.

What all share (experiment): NCI-60 one-dose screen, 48 h (100 = growth as untreated, 0 = no growth, -100 = all killed)
Conditions in all cases: 10 µM

Test [1] relates to NCI-H23 lung.
The test system of test [2] is NCI-H226 lung.
Test [3] relates to NCI-H460 lung.
Test [4] concerns HOP-92 NSCLC.
In test [5] the test system is NCI-H522 lung.
The subject of test [6] is A549/ATCC NSCLC.
Test [7] deals with 786-0 renal.
Test [8] relates to COLO 205 colon.
Test [9] concerns HOP-62 NSCLC.

About 83,000 compounds went through this panel and 20% of them were active in at least one assay; those are over-represented in the sample as a whole.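 Interpretation: 100, growth as untreated; towards 0, rising growth inhibition; 0, no net growth; 0 to -100, cell death. Compounds scoring below 10 were considered active.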 Unmarked numbers belong to inactive results. The source made the active and inactive calls.

For the compound `O=C(CCCSc1nc(-c2ccc(Cl)cc2)cc(-c2ccc(Cl)cc2)n1)NO`, the growth was 13.2% in test [1]; 2.42% (active) in [2]; 0.534% (active) in test [3]; 28% in [4]; 6% (active) in [5]; 10.2% in test [6]. Moreover, the growth in [7] was 6.25% (active); in [8], 9.44% (active).

Consider `COC(=O)c1c[nH]c2cc(OC(C)C)c(OC(C)C)cc2c1=O`, for which the growth in test [1] is 97.6%; in test [2] it was 92.9%; in test [9], 37.9%; in test [4] it was 80.5%; in test [5], 94.3%; in test [6], 61.8%. Also, the growth in [7] was 110%; in test [8], 108%.

As for `CCOC(=O)N/N=C/c1ccc(OC)c(OC)c1`, the growth is 113% in test [1]; 97.9% in [2]; 112% in [9]; 102% in [3]; 102% in [6]; 104% in [7]. Besides, the growth in [8] was 117%.

With `COc1cc2cc(Oc3ccc(NC(=O)c4cc(C(F)(F)F)cc(C(F)(F)F)c4)cc3)c(C)nc2cc1OC`, the growth in test [1] was 32.6%; in test [2], 53.6%; in test [3], 26.9%; in test [4] it was -6.21% (active); in test [5], 34%; in test [6], 30.7%. The growth in test [7] was 64.5%; in [8] it was 51.7%.

With `O=c1cn[nH]c2ccc(Br)cc12`, the growth in test [1] is 97.6%; in test [2], 100%; in test [3] it was 108%; in test [4] it was 123%; in test [5], 91.3%; in test [6] it was 102%. Also, the growth was 99.6% in test [7] and 109% in test [8].

As for `O=C(Nc1cc([N+](=O)[O-])c2[nH]c(=O)c3ccccc3c2c1)C(F)(F)F`, the growth in [1] was 81.8%; in test [2], 93.4%; in test [3], 38.4%; in [4], 112%; in [5], 77.2%; in test [6], 62%. Moreover, the growth in test [7] was 88.8%; in test [8], 88.5%.

As to `COc1ccc(-c2nn(-c3cccc(Cl)c3)cc2-c2cc(-c3ccccc3)[nH]c(=O)c2C#N)cc1`, the growth is 26.6% in test [1]; 24% in [2]; 31.6% in test [3]; -28% (active) in test [4]; 44% in [5]; 39.7% in test [6]. The growth in test [7] was 6.65% (active); in test [8], 60.7%.

In the case of `Cc1cn(-c2cc(F)cc(NC(=O)c3ccc(C)c(Nc4nccc(-c5cccnc5)n4)c3)c2)cn1`, the growth in test [1] was 94.2%; in test [2], -12.3% (active); in [3] it was 20.1%; in test [4] it was -22% (active); in test [5] it was 11.5%; in test [6], 19.3%. Further, the growth in [7] was -6.06% (active); in test [8], 70.9%.

For the compound `O=C1CCn2c1c(O)c1ccccc1c2=O`, the growth in test [1] was 99.5%; in test [2], 101%; in test [3] it was 105%; in test [4], 95.4%; in test [5], 112%; in test [6], 100%. In addition, the growth is 105% in test [7] and 123% in test [8].

On to `Cc1cc(O)ccc1C1=NN(c2ccc(S(C)(=O)=O)cc2)C(=O)CC1`, for which the growth in test [1] was 32.9%; in [2], 93.3%; in test [3] it was 73.1%; in test [4] it was 92.8%; in test [5], 2.39% (active); in test [6] it was 72.2%. Besides, the growth in test [7] is 84.1%; in test [8] it was 65.8%.

For the compound `Fc1ccc(C(c2ccc(F)cc2)C(Cl)Cl)cc1`, the growth in [1] is 100%; in [2], 105%; in test [9], 115%; in test [4] it was 75.8%; in [6] it was 102%; in test [7], 95.7%. For the same compound, the growth in test [8] was 108%.

With `O[C@@H]1CO[C@H]2[C@@H]1OC[C@@H]2O`, the growth in test [1] was 109%; in test [2] it was 109%; in test [9], 107%; in test [4] it was 108%; in test [5], 111%; in test [6], 96.9%. Besides, the figures for the growth in test [7] and in [8] were 109% and 119%, respectively.

Regarding `COc1ccc(-c2nn(-c3cccc(Cl)c3)cc2-c2c(C#N)c(=O)n3[nH]c(-c4ccc(C)cc4)nc3c2C#N)cc1`, the growth is 75.3% in test [1]; 57.5% in [2]; 39.3% in test [3]; 59.2% in test [4]; 20.5% in test [5]; 50.5% in test [6]. Also, the growth is 3.78% (active) in test [7] and 15.9% in [8].

As for `CN(C)CCC1(c2ccccc2)CCN(C)C1=O` (centres undefined), the growth in test [1] is 103%; in test [2], 95.7%; in test [9], 96.9%; in [4], 123%; in [5], 86.4%; in test [6] it was 105%. For the same compound, the growth was 109% in [7] and 105% in [8].

`CCCCCCCCCCCC[n+]1c(C)cc(N)c2ccccc21`: the growth was -36.8% (active) in test [1]; 11.1% in [2]; 3.61% (active) in test [9]; -6.03% (active) in test [4]; -29.7% (active) in test [5]; 57% in test [6]. In addition, the growth in test [7] was 0.277% (active); in test [8], -66.7% (active).

As to `CCOc1ccccc1/C=N/N1CCCCCC1`, the growth is 89.3% in [1]; 88.2% in test [2]; 107% in test [3]; 86.9% in test [4]; 102% in test [5]; 117% in [6]. Moreover, the growth in test [7] was 119%; in test [8], 108%.

Regarding `COc1ccc(-c2nn(-c3cccc(Cl)c3)cc2-c2cc(-c3ccccc3)nc(N)n2)cc1`, the growth in test [1] is 42.2%; in [2] it was 69.3%; in test [3], 31.6%; in test [4] it was 69.2%; in [5], 45.8%; in [6], 61.1%. Also, the growth in test [7] is 60.1%; in test [8], 35.8%.

As to `CCOC(=O)C(C)(c1ccccc1)c1ccccc1`, the growth is 106% in test [1]; 100% in test [2]; 106% in test [3]; 98.6% in test [4]; 94.8% in test [5]; 92.9% in [6]. For the same compound, the growth in test [7] was 119%; in [8], 120%.

For the compound `Cc1cn(-c2cccc(NC(=O)c3ccc(C)c(Nc4nccc(-c5cccnc5)n4)c3)c2)cn1`, the growth in test [1] is 32.2%; in test [2] it was -43% (active); in test [3], -13% (active); in [4], -13% (active); in [5] it was -17.7% (active); in test [6], 10.7%. Further, the growth in test [7] is -52.2% (active); in test [8], 11%.

With `CC1=CC2C(C(O)CC3(C)C2CC(C)C32OCOC23COCO3)C2(C)C/C(=C/O)C(=O)C=C12` (centres undefined), the growth in test [1] is -0.378% (active); in [2] it was 78.4%; in test [3] it was 7.96% (active); in test [4], 94.1%; in test [5] it was -26.7% (active); in test [6], 41.8%. Further, the growth in test [7] is 58.8%; in [8] it was -14.4% (active).

For the compound `COc1ccc(-c2nn(-c3cccc(Cl)c3)cc2C=C(C#N)C#N)cc1`, the growth in test [1] is -45.2% (active); in test [2], 25.4%; in test [3], 1.56% (active); in test [4], 11%; in test [5] it was -12.1% (active); in test [6], 19.1%. Besides, the results for the growth in test [7] and in test [8] were -8.39% (active) and -9.68% (active), respectively.

As to `COc1ccc(/C(=N\N)C(=O)c2ccccc2)cc1` (tested in a mixture with another compound), the growth in [1] is 96.8%; in [2], 95.6%; in test [9], 100%; in test [4], 82.7%; in test [5] it was 72.7%; in test [6], 90.4%. In addition, the growth in test [7] is 105%; in test [8] it was 110%.

Regarding `CC(C)(C)OC(=O)CC(S(=O)(=O)c1ccccc1)S(=O)(=O)c1ccccc1`, the growth in [1] is 102%; in test [2], 94.5%; in [9] it was 103%; in [4] it was 122%; in test [5], -36.4% (active); in test [6], 112%. Further, the growth is 105% in test [7] and -98.1% (active) in [8].

Turning to `COc1ccc(C(=O)N2C=Cc3ccccc3C2C#N)cc1` (centres undefined), the growth in test [1] was 95.3%; in test [2] it was 87.7%; in test [9], 89.4%; in test [4], 102%; in test [5] it was 94.2%; in test [6], 101%. For the same compound, the growth in test [7] was 114%; in test [8] it was 105%.

On to `Nc1ncnc2c1ncn2C1(CO)OCC(O)C(O)C1O` (centres undefined), for which the growth is 96.8% in test [1]; 107% in [2]; 107% in [3]; 113% in test [4]; 82.4% in test [5]; 96.7% in [6]. The growth in [7] was 101%; in test [8], 113%.

With `COc1ccc(-c2nn(-c3cccc(Cl)c3)cc2-c2cc(-c3cccs3)[nH]c(=S)n2)cc1`, the growth in [1] is 15.7%; in test [2] it was 58.9%; in test [3] it was 43.8%; in [4] it was 94%; in test [5], 46.5%; in [6] it was 39.7%. In addition, the growth is 38.4% in [7] and 52.4% in test [8].

As to `CN(C)c1ncnc2c1nnn2C1OC(CO)C(O)C1O` (centres undefined), the growth was 4.79% (active) in [1]; 39.9% in [2]; 32.7% in test [9]; 19.6% in test [4]; -25.2% (active) in test [5]; 36.3% in [6]. Further, the growth was 17.2% in test [7] and -80.9% (active) in test [8].

In the case of `COC(=O)CC[C@@H](C)[C@H]1CC[C@H]2[C@@H]3CC[C@@H]4C[C@H](O)CC[C@]4(C)[C@H]3C[C@H](O)[C@]12C`, the growth was 116% in test [1]; 102% in test [2]; 109% in test [9]; 110% in [3]; 102% in test [6]; 107% in test [7]. For the same compound, in test [8], the growth is 101%.

Consider `NC1=CC(=O)C(=O)c2cccnc21`, for which the growth in [1] is 18.7%; in [2], 82.4%; in test [9], 80.2%; in test [4], 149%; in [5], 59.8%; in [6] it was 43.9%. Besides, the growth is 99.7% in [7] and 98.7% in test [8].

With `CCOc1ccccc1/C=N\N=C(\N)N/N=C/c1ccccc1OCC`, the growth in [1] was 23.7%; in test [2] it was 59.1%; in test [9], 43.7%; in test [4], 46.5%; in test [6], 39.4%; in [7], 21.4%. Besides, in test [8], the growth is 28.9%.

Consider `COc1cc2cc(Oc3ccc(NC(=O)Nc4ccc(Cl)c(C(F)(F)F)c4)cc3)c(C)nc2cc1OC`, for which the growth in test [1] was 3.46% (active); in test [2], 4.49% (active); in test [3], -19.8% (active); in [4], -22.3% (active); in test [5] it was -43.6% (active); in test [6] it was -17.2% (active). For the same compound, the growth in [7] is -21.1% (active); in test [8] it was -49.5% (active).
